This is a sample that favours compounds with a hit; in the whole collection about 1.6% have one here.
KCNQ2 inh: blocks the rat KCNQ2 potassium channel; B-score at 10 µM; AID 2156; hit rate 1.1% among 310,000; CHO-K1 KCNQ2, FluxOR thallium flux, 20 min; hits give low values;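 active = fluorescence ratio B-score at most minus 3 library SDs, with starting brightness B-score within 2 library SDs, cut at about -5.5 in these data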
KCNQ2 enhance: potentiators of rat KCNQ2 potassium channel | AID 2239 | O88943 | hit rate 0.54% among 310,000 | CHO-K1 KCNQ2, FluxOR thallium flux fluorescence; hits give high values | B-score at 10 µM;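 active = fluorescence ratio B-score at least 3 SD of library B-scores, with initial fluorescence B-score within 3 of them, cut at about 5.3 in these data; same plate scores as AID 2156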;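 note: B-score of peak minus minimum over baseline fluorescence ratio after K+ and Tl+ stimulus; positive B-score means potentiation of KCNQ2 with more thallium influx and brighter signal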
Kir21 confirm: confirmation of mouse Kir2.1 potassium channel inhibitors. Kir2.1-expressing cells, FluxOR thallium flux fluorescence; hits give low values. hit rate 41% among 2,300. shares compounds with KCNQ2 enhance. Tl flux remaining, % of negative control (hits give low values), % at 10 µM;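 active = Primary-screen hit whose thallium flux fell at least 3 control SD below untreated wells in both duplicates, with normal baseline fluorescence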;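 note: 0% = blank wells without stimulus and 100% = stimulated no-compound controls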
HEK293 ctr: alters thallium flux in parental HEK293 cells, Kir2.1 counter-screen; shares compounds with KCNQ2 enhance; FluxOR thallium flux fluorescence; 0% = unstimulated blank wells; FluxOR signal as % of negative control (100 = no effect), % at 10 µM; hit rate 19% among 2,300;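 active = dye signal at least 3 control SD above or below untreated wells in both duplicates, raw fluorescence within 3, either direction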;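 note: percent is based on the flux ratio of peak minus minimum fluorescence over baseline F0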
CHO-K1 Tl ctr: alters thallium flux in parental CHO-K1 cells, KCNQ2 counter-screen. activity increase over 3SD of controls, % at 10 µM. AID 2282. shares compounds with KCNQ2 enhance. FluxOR thallium flux fluorescence; zero = vehicle mean+3SD, 100% = vehicle-minus-blank window. hit rate 43% among 1,200;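 active = signal rise of at least 3 SD above the untreated control mean, in both duplicate wells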;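 note: counter screen of KCNQ2 potentiator hits so any rise reflects channel-independent effects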
KCNQ1 sel pot: selectivity of KCNQ2 potentiators: effect on human KCNQ1; shares compounds with KCNQ2 enhance; CHO KCNQ1 stable, FluxOR thallium flux fluorescence; beyond 3SD, as % of vehicle-control signal; AID 2283; activation over 3SD threshold, % at 10 µM; hit rate 28% among 1,200;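 active = fluorescence ratio rise of at least 3 SD of vehicle wells above their mean, in both replicate wells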;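 note: 0% = vehicle mean plus 3 SD and 100% = vehicle minus unstimulated blank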
Target sequence (P51787 whole entry, looked up): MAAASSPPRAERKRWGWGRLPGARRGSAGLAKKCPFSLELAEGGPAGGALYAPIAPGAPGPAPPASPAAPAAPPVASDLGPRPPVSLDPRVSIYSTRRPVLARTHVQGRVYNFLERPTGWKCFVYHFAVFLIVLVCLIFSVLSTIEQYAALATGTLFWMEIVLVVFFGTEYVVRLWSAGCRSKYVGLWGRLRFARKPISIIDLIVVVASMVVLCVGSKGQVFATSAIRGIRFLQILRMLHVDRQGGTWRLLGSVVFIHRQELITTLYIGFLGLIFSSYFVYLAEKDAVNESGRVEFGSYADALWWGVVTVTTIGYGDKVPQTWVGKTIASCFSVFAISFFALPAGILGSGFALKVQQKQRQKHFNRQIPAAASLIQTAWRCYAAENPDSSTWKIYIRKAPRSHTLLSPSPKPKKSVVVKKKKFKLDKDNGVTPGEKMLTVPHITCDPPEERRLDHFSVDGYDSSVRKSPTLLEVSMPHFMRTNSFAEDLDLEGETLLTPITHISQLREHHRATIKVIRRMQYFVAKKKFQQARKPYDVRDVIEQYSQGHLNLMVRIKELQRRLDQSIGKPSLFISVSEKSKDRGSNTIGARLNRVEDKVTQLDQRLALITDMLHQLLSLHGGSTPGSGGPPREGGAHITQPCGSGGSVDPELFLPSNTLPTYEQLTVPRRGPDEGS
KCNQ2 pot confirm: rat KCNQ2 channel potentiator confirmation; shares compounds with KCNQ2 enhance; CHO-KCNQ2 cells, FluxOR thallium flux fluorescence; potentiation, less the hit threshold, % at 10 µM; hit rate 68% among 1,200; AID 2287;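 active = fluorescence ratio rising 3 SD or more over the vehicle control mean in both replicates, plus primary screen hit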;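 note: peak minus minimum thallium fluorescence divided by baseline after K/Tl stimulus; 0% = vehicle mean plus 3 SD and 100% = vehicle minus unstimulated blank difference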
Kir2-1 sel: selectivity of KCNQ2 potentiators: effect on mouse Kir2.1; shares compounds with KCNQ2 enhance; HEK293 Kir2.1, FluxOR thallium flux fluorescence; activity over 3SD threshold, % at 10 µM; hit rate 2% among 1,200; AID 2345;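 active = fluorescence ratio rise of at least 3 SD above the vehicle-control mean, seen in both replicates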;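 note: 0% = vehicle mean plus 3 SD and 100% = vehicle minus no-stimulus blank window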
KCNQ2 W236L MoA: KCNQ2 potentiators acting on retigabine-insensitive rat KCNQ2 W236L mutant. shares compounds with KCNQ2 enhance. CHO KCNQ2-W236L, automated patch clamp current. current increase over 3SD of negative controls (%), hits give high values, % at 25 µM. hit rate 10% among 940. AID 2558;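 active = current increase at least 3 SD of the untreated controls above them in both duplicate recordings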
* = called active by the depositor; i = inactive; · = no result given.

SMILES	KCNQ2 inh	KCNQ2 enhance	Kir21 confirm	HEK293 ctr	CHO-K1 Tl ctr	KCNQ1 sel pot	KCNQ2 pot confirm	Kir2-1 sel	others
Cc1ccc(SCC(=O)Nc2ccccc2N2CCOCC2)cc1	i	·	47.5%*	i	·	·	·	·
COc1ccc(Cc2noc(CN3CCN(Cc4cccc(Cl)c4)CC3)n2)cc1OC	i	7.2*	i	i	42.8*	-15.7	-26.3	-13.8
CCC(=O)OCc1c(C(F)(F)F)nn(C)c1Sc1ccc(Cl)cc1	i	·	·	·	·	·	·	·
CCOc1cc(N2CCOCC2)c(OCC)cc1NC(=O)COC(=O)CCOc1ccc(C(C)(C)C)cc1	i	10.6*	i	i	3.1*	-23.5	-11.8	-13.9	KCNQ2 W236L MoA=i
CCc1ccccc1NC(=S)N1CCCCCC1	i	·	·	·	·	·	·	·
O=C1NC(=S)S/C1=C\c1ccc2ccccc2c1	i	11*	i	i	54.7*	-12.5	41.8*	-37.8	KCNQ2 W236L MoA=i
S=C(Nc1ccccc1Cl)N1CCCCCC1	i	0.14	·	·	·	·	·	·
CC(C)Cn1c(N)c(C(=O)NCCN2CCOCC2)c2nc3ccccc3nc21	i	0.33	·	·	·	·	·	·
COC(=O)C1(C)NC(c2ccco2)C2C(=O)N(c3ccc(F)cc3)C(=O)C21 (configuration not stated)	i	2.03	·	·	·	·	·	·
O=C(Nc1nc(-c2cc(Cl)sc2Cl)cs1)c1cccs1	i	·	·	·	·	·	·	·
C=C(C)CSc1nc2sc3c(c2c(=O)n1-c1ccc(C)cc1)CCN(C)C3	i	·	·	·	·	·	·	·
CC(C)(C)C(=O)CSc1ncccn1	i	·	·	·	·	·	·	·
CCOC(=O)C1CCCN(CCc2ccccc2)C1 (configuration not stated)	i	1.38	·	·	·	·	·	·
COc1cc(CNCCc2ccc(F)cc2)ccc1OCc1ccc(Cl)nc1	i	·	32.5%*	i	·	·	·	·
C=CCC(Nc1ccccc1)c1ccc(OC)c(OC)c1 (configuration not stated)	i	·	·	·	·	·	·	·
CCOC(=O)Nc1c(O)ccc2oc(C)c(-c3ccccc3)c12	i	3.34	27.5%*	i	·	·	·	·
c1ccc(COc2ccc(OCCCNC3CCCC3)cc2)cc1	i	·	30.0%*	i	·	·	·	·
O=C(O)c1ccc2c(c1)C1C=CCC1C(c1ccncc1)N2 (configuration not stated)	i	1.92	·	·	·	·	·	·
CCCc1cnc(NCCNCC(O)COc2ccc(Cl)c(Cl)c2)nc1 (configuration not stated)	i	·	68.5%*	i	·	·	·	·
CCOC(=O)c1cc2sc(C)cc2n1CC(=O)Nc1ccc2c(c1)OCCO2	i	·	·	·	·	·	·	·
O=C1C=CC(=O)N1CCNc1ncc(C(F)(F)F)cc1Cl	i	·	73.5%*	i	·	·	·	·
CC(C)OC(=O)c1cccnc1SCC(=O)N(C)c1ccccc1	i	0.55	·	·	·	·	·	·
CCC(C)(C)n1nnnc1C(c1ccc(C)cc1)N1CCSCC1 (configuration not stated)	i	·	·	·	·	·	·	·
O=S(=O)(c1ccccc1)N(Cc1ccc(Cl)cc1)c1ccncc1	i	0.98	·	·	·	·	·	·
CN(Cc1ccc(F)cc1)C(=O)c1sccc1-c1ccccc1	i	·	64.5%*	i	·	·	·	·
SMILES	KCNQ2 inh	KCNQ2 enhance	Kir21 confirm	HEK293 ctr	CHO-K1 Tl ctr	KCNQ1 sel pot	KCNQ2 pot confirm	Kir2-1 sel	others
COc1ccc(-c2cc(C(=O)N3CCCCCC3)c3ccccc3n2)c(OC)c1	i	·	·	·	·	·	·	·
CC(C)CCNC(=O)c1ccc(CSCc2cccc(F)c2)o1	i	·	·	·	·	·	·	·
Cc1ccc(Cn2c(=N)n(CC(O)c3ccco3)c3ccccc32)cc1 (configuration not stated)	i	2.52	·	·	·	·	·	·
Clc1ccc(N=NN2CCOCC2)cc1	i	·	·	·	·	·	·	·
COc1cccc(OC)c1C(=O)Nc1ccc2c(c1)N(S(=O)(=O)c1cccs1)CCC2	i	1.22	·	·	·	·	·	·
CCn1ccc(C(=O)Nc2ccc(Cl)cn2)n1	i	0.91	·	·	·	·	·	·
O=C(Nc1nc(-c2ccccc2)cs1)c1cccc([N+](=O)[O-])c1	i	1.71	·	·	·	·	·	·
O=C(/C=C/c1ccc(F)cc1)NCc1cccs1	i	·	·	·	·	·	·	·
COc1ccc(C(=O)CCN2CCN(c3ccccc3F)CC2)cc1	i	·	·	·	·	·	·	·
Cc1ccccc1C(=O)NNC(=O)C(=O)Nc1cccc(Cl)c1C	i	14*	i	275.0%*	-6.5	-22.9	21.1*	-38.8	KCNQ2 W236L MoA=i
O=C(c1c[nH]c(C(=O)C(Cl)(Cl)Cl)c1)c1ccc(F)cc1Cl	i	6.62*	i	i	-4.5	-20.0	4.6*	-40.1	KCNQ2 W236L MoA=i
CCc1nc(-n2[nH]c(=O)c3ccccc3c2=O)c2c3c(sc2n1)CCCC3	i	·	·	·	·	·	·	·
COc1ccc(OCC(=O)Nc2ccccc2OC(F)F)cc1	i	·	·	·	·	·	·	·
CCc1c(C)nc2c(OC)cccc2c1SCCC(=O)O	i	·	·	·	·	·	·	·
S=C(NCc1ccccc1)Nc1cccc2ccccc12	i	1.55	·	·	·	·	·	·
COc1cc(/C=N/NC(=O)c2cccc([N+](=O)[O-])c2)cc(OC)c1O	i	1.89	·	·	·	·	·	·
Cn1c(SCc2ccc(Br)cc2)nnc1-c1cccs1	i	·	·	·	·	·	·	·
CCN1CCN(Cc2ccc(NC(=O)c3cc(NC(=O)C(=O)c4c[nH]c5ccccc45)cc(OC)c3)cc2C(F)(F)F)CC1	i	·	·	·	·	·	·	·
COc1ccc(N2CCN(CC(=O)Nc3nc4c(s3)CC(C)CC4)CC2)cc1 (configuration not stated)	i	·	·	·	·	·	·	·
COc1ccc(C(=O)NNC(=O)C(=O)Nc2cccc3ccccc23)cc1	i	10.2*	i	156.5%*	2.3*	-20.3	-2.0	-22.9	KCNQ2 W236L MoA=i
O=c1c2ccccc2nc(-c2cccc(Cl)c2)n1O	i	8.71*	i	i	74.0*	-21.8	45.5*	-25.5	KCNQ2 W236L MoA=i
Cc1ccc(Nc2cc(C)nc3c(C)cccc23)cc1	i	1.37	35.5%*	i	·	·	·	·
CCCCc1cc(=O)oc2cc(C)cc(OC(C)C(=O)NC(Cc3c[nH]c4ccc(O)cc34)C(=O)O)c12 (configuration not stated)	i	·	·	·	·	·	·	·

Bioassay records as filed in PubChem BioAssay.
